# Bioassay records: PubChem, National Center for Advancing Translational Sciences (NCATS)
# Vif-A3G inh = Vif-A3G binding inhibition | actives 0.076% (n = 410,000) | HeLa A3G-eYFP + Vif (tagged APOBEC3G with the HIV-1 protein that degrades it), YFP fluorescence, overnight | Potency, µM (doses to about 46.1 µM), for inactives: top-dose activity, negative = active, usual class: inhibitors | AID 602310 | Q9HC16; note: % is set by controls: 0 for no effect and ±100 for the full control effect; nearly all actives have a fitted effect of over 60% in size
#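 HeLa cells stably expressing Vif and C-terminally eYFP-tagged A3G, seeded overnight at 37 deg C, then exposed to compound by pintool overnight at 37 deg C. Rise in yellow fluorescence (Ex 488/Em 500-530, Acumen) marks blocked Vif-driven A3G degradation.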
# Vif-APOBEC3F blk = blocks the Vif interaction with APOBEC3F | HeLa A3F-eYFP + Vif (tagged APOBEC3F with the HIV-1 protein that degrades it), YFP fluorescence increase | Potency, µM (doses to about 46.1 µM), for the others: at the top dose activity, negative = active | actives 0.2% (n = 390,000) | AID 602313; note: % of control where 0% means no effect; nearly all actives have a fitted effect of over 65% in size
#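 HeLa cells stably expressing A3F-eYFP plus Vif, plated and incubated overnight at 37 deg C, then exposed to compounds overnight at 37 deg C. Blocked degradation read as raised yellow fluorescence (Ex 488/Em 500-530).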
# rTrxR1 inhibitor = inhibitors of rat thioredoxin reductase 1. recombinant rTrxR1, NADPH fluorescence consumption, selenite substrate. Potency, µM (series often up to 114 µM), for inactives: top-dose activity change, negative = inhibition, actives largely listed as inhibitors. actives 1% (n = 390,000). AID 588453; note: % is set by controls: 0 for no effect and ±100 for the full control effect; nearly all actives have a fitted effect of over 65% in size
#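 Rat TrxR1 (90 nM in the dispensed reagent) was pre-reduced with 400 uM NADPH for 5 min at room temperature, then incubated with compound for 15 min. After 400 uM selenite was added, NADPH fluorescence (Ex 340/Em 450 nm) was followed for 8 min.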
# VDR inhibitor = blocks the human vitamin D receptor; VDR-SRC2-3 peptide fluorescence polarization, 2 h; Potency, µM, for inactives: max response, negative = inhibition, actives largely listed as inhibitors; actives 0.93% (n = 400,000); note: % is set by controls: 0 for no effect and ±100 for the full control effect
# Target sequence (P11473 whole entry, looked up): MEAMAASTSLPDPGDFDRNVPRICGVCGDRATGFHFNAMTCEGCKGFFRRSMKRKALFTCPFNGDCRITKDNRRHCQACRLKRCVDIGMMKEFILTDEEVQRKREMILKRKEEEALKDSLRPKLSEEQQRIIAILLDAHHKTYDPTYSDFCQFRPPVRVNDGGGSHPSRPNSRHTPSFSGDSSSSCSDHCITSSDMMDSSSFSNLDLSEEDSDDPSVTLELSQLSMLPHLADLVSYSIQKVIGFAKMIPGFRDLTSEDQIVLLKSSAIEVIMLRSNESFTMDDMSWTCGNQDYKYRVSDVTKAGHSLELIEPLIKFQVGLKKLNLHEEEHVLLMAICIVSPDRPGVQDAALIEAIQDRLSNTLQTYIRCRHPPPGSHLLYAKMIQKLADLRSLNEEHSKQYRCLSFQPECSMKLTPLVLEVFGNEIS
#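 Fluorescence polarization assay of small-molecule disruption of VDR binding to coregulator peptide SRC2-3. Compounds and controls pin-transferred, then read after 2 h incubation at ambient room temperature.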
# TrxR1 substrate = rat thioredoxin reductase 1 substrate activity. purified TrxR1 substrate turnover, NADPH consumption readout. Potency, µM (series often up to 114 µM), without a hit: at the top dose activity change, negative = substrate turnover. actives 0.01% (n = 390,000). AID 588456; note: % is set by controls: 0 for no effect and ±100 for the full control effect; nearly all actives have a fitted effect of over 50% in size
#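 Rat TrxR1, dispensed at 90 nM, was prereduced with 400 uM NADPH (final) for 5 min at ~22 deg C, then incubated with compound 15 min before 400 uM selenite. A first-read NADPH fluorescence drop versus no-compound background flagged substrates.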
# Active calls of the source: *; ? = inconclusive; nt = not tested or not shown; [ ] = remark or other dose. Compounds with a hit are over-represented: about 1.8% of the library has one in this group of screens. Calls come from the whole dose curve; as a rule, active = well fitted curve in the direction sought with a large enough effect; inconclusive = small, poorly fitted or top-dose-only effect, or another doubt; inactive = no such curve, though single readings can be large; an effect the other way counts as inactive or inconclusive. Potency is the fitted concentration of half-maximal effect.
SMILES,Vif-A3G inh,Vif-APOBEC3F blk,rTrxR1 inhibitor,VDR inhibitor,TrxR1 substrate
Cc1ccc2c(/C=C/c3ccc(N(C)C)cc3)ccnc2c1,?,nt,-7%,nt,-11%
Cc1ccc(NC(=O)CSC2=C(C#N)C(c3ccc4c(c3)OCO4)C3=C(CCCC3=O)N2)c(C)c1 (centres undefined),0%,3%,28µM*,4%,-4%
Cc1ccc(N2C(=O)c3ccccc3C2=O)cc1,0%,-3%,14%,10%,4%
CCCCCCC(=O)N(O)C1CC(=O)N(c2ccc(Cl)cc2)C1=O (centres undefined),-5%,-29%,11µM*,?,9%[57.1 µM]
Cc1cccc(N2CCN(C(=S)c3ccc4c(c3)OCO4)CC2)c1,?,1%,9%[2.29 µM],79µM*,0%[2.29 µM]
N#Cc1c(C(F)(F)F)cc(-c2ccccc2)nc1SCc1nc(N)nc(N2CCOCC2)n1,?,11µM*,12%[11.4 µM],-6%,6%[57.1 µM]
CCCc1cc(=O)[nH]c(Nc2cc(Cl)cc(Cl)c2)n1,7%,-5%,-8%,4%,22%
COc1ccc(C(=O)CCC(=O)Nc2cc(C)ccc2C)cc1,1%,-10%,4%[57.1 µM],8%,0%[57.1 µM]
Cc1ccc(N2C(=O)c3sc4nnc(C)c(=O)n4c3C2=O)cc1,3%,1%,12%,2%,5%[57.1 µM]
O=C(O)CCN1C(=O)c2ccccc2Sc2ncccc21,-8%,-1%,9%[57.1 µM],-13%,7%
CCc1cccc(NC(=O)CN2C(=O)COc3ccc(S(=O)(=O)Nc4ccccc4)cc32)c1,-5%,-11%,-6%,7%,-15%
Cc1ccccc1C(=O)Nc1c(C)nc2ccccn2c1=O,4%,5%,8%[57.1 µM],-1%,-2%[57.1 µM]
Cc1cc(C(=O)N/N=C/c2ccc(N(C)C)o2)cs1,2%,?,14µM*,?,2%
N#C/C(=C/c1ccco1)C(N)=S,-4%,3%,-4%,12%,-5%
O=C(CCN1C(=O)c2ccccc2Sc2ncccc21)Nc1ccc(F)cc1,-5%,-1%,7.1µM*,-7%,-6%
Cc1cc(C(=O)CCl)c(C)n1CCc1ccc(Cl)cc1,?,12%,7.9µM*,18µM*,-3%
COC(=O)[C@@]1(Cc2ccccc2-c2ccco2)C=C[C@H](C)[C@@H](c2ccccc2)N1C(=O)C(F)(F)F,nt,nt,nt,45µM*,nt
CCOc1ccc(N2C(=O)CC(Sc3ccccc3C(=O)O)C2=O)c([N+](=O)[O-])c1 (centres undefined),0%,2%,28µM*,-24%,5%
COC(=O)N1C(=O)[C@@](c2ccccc2)(C2CCCCC2)N1C(=O)OC,-29%,4%,45µM*,?,2%
CC1CC2(CCCC2)Nc2ccc(F)cc21 (centres undefined),-2%,1%,1%,-9%,-6%
CCOC(=O)c1sc(=S)n(C)c1NC(=O)c1cccc(Br)c1,0%,-12%,-8%[57.1 µM],?,-4%[57.1 µM]
O=[N+]([O-])c1c(NCCO)cc(N2CCCCCC2)c2nonc12,3%,7%,8%,1%,-11%
COC(=O)C[C@H]1c2cc(C(F)(F)F)ccc2S(=O)(=O)N1C(C)C,1%,nt,8%,nt,4%
C=CCN1CCN(C(c2ccccc2)c2nnnn2CCC(C)C)CC1 (centres undefined),2%,-5%,28µM*,?,6%[57.1 µM]
COc1ccc(N=Cc2c(O)n(-c3cccc(C)n3)c(=O)c3ccccc23)c(OC)c1,?,10µM*,9%[57.1 µM],19%,-2%[57.1 µM]
SMILES,Vif-A3G inh,Vif-APOBEC3F blk,rTrxR1 inhibitor,VDR inhibitor,TrxR1 substrate
COc1ccccc1CNC(=O)c1cc2c(=O)n(Cc3cccs3)ccc2nc1C,-6%,-1%,2%[57.1 µM],4%,9%[57.1 µM]
O=C1CCC(=O)N1c1nc2n(n1)C(c1ccccc1)C=C(c1ccc(Br)cc1)N2 (centres undefined),-3%,-3%,71µM*,1%,0%
CCOC(=O)c1ccc(S(=O)(=O)N2CCC(C(=O)OCC)CC2)cc1,-2%,-5%,25%,-7%,5%
Ic1ccc(/C=C2\C=Cc3ccccc32)cc1,-2%,nt,?,nt,-1%
COc1cccc(CNC(=O)c2c(C)nn(-c3cccc(C)c3)c2-n2cccc2)c1,3%,-9%,3%[57.1 µM],9%,-2%[57.1 µM]
CCSc1ncc(Cl)c(C(=O)N2CCN(c3ccc(OC)cc3)CC2)n1,4%,-1%,1%,2%,-5%
O=c1[nH]ncc2c3ccccc3n(Cc3cccc(Cl)c3)c12,?,25µM*,17%[57.1 µM],-13%,-5%[57.1 µM]
CCCOc1ccc(/C=C/C(=O)Nc2sc(C)c(C)c2C(=O)OCC)cc1OC,4%,0%,?,16µM*,-2%
Cc1ccc(C(=O)OCn2ncc(Cl)c(Cl)c2=O)cc1,?,1%,13µM*,?,1%
CC(=O)c1cccc(NC(=O)Cn2c(=O)c(CNc3ccc(C)cc3)cc3cc4c(cc32)OCCO4)c1,-1%,-29%,-7%,1%,-3%
COc1cccc(C(=O)N2c3nc(-c4ccco4)nn3C3(CCCCC3)[C@@H]3CCCC[C@@H]32)c1,-8%,-1%,8.9µM*,-3%,6%
COc1ccccc1COc1ccc2c(C)c(CCC(=O)O)c(=O)oc2c1C,-2%,-9%,9%[57.1 µM],?,25%[57.1 µM]
CN(C)c1ccc(C(c2nnnn2C(C)(C)C)N2CCN(C(=O)c3ccco3)CC2)cc1 (centres undefined),1%,-3%,?,16µM*,7%[57.1 µM]
CCS(=O)(=O)c1ncc(Cl)c(C(=O)N(Cc2ccccc2)Cc2ccco2)n1,-22%,5%,2.8µM*,?,12%
COc1cc(/C=C/C(=O)c2ccc(O)cc2)ccc1OCC#N,?,-33%,-29%,?,-20%
COC(=O)c1ccc([C@@H]2Nc3c(OC)ccc(C)c3[C@@H]3C=CC[C@@H]32)cc1,-7%,5%,56µM*,-3%,0%
N#CC(C#N)=C1C=CC=CN1/C(=C\c1ccco1)C(=O)c1ccccc1,?,20µM*,1.6µM*,14µM*,-15%
CN(C)/[N+]([O-])=N/Oc1ccc([N+](=O)[O-])cn1,3%,nt,2%,nt,-1%
